# Data taken from PubChem BioAssay (NCI).
# This is part of a sample that, as a whole, favours compounds with a hit. Of some 83,000 tested, about 20% had one in any assay.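 Plates (96-well) were seeded with cells, treated with compound at one concentration, and incubated for 48 hours before percent growth was determined.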 Calls of active or inactive are those of the source. The calls were made as follows: active = growth percent below 10; inactive = the rest.
# System: CCRF-CEM leukemia
# Test: NCI-60 one-dose screen, 48 h (100 = growth as untreated, 0 = no growth, -100 = all killed)
# Conditions: 10 µM
row,Structure (SMILES),growth
1,COc1ccccc1/C=N\N/C(N)=N\N=C\c1ccccc1OC,-19.6% (active)
2,O=c1cn[nH]c2ccc(Br)cc12,96.1% (inactive)
3,OCCn1cccn1,99.7% (inactive)
4,NS(=O)(=O)c1ccc(N2N=C(c3ccccc3)CCC2=O)cc1,108% (inactive)
5,COc1ccccc1N1CCCSC1=Nc1ccccc1,67.6% (inactive)
6,CC(C)N(CCOc1cccc(-c2nc3sccn3c2-c2ccnc(S(C)(=O)=O)n2)c1)C(C)C,81% (inactive)
7,O=C(CCC(C(=O)c1ccccc1)c1ccccc1)c1ccccc1 (stereo not drawn),38.2% (inactive)
8,COc1cccc(C2C(C#N)=C(N)Oc3cc(N)ccc32)c1 (stereo not drawn),11.4% (inactive)
9,CCN(CC)CCCC(C)Nc1c2ccc(Cl)cc2nc2ccc(OC)cc12 (stereo not drawn),39.4% (inactive)
10,CC(C1=C(CN(C(=O)Cc2cn(-c3ccccc3)nc2-c2ccc(Cl)cc2)C(C)C)Cc2ccccc21)c1ccccn1 (stereo not drawn),53.3% (inactive)
11,CNS(=O)(=O)Oc1ccc(-c2ccc3occc3c2)cc1,87.7% (inactive)
12,O=C1c2ccccc2C(=O)N1CCCCNc1ccccc1,21.3% (inactive)
13,Cc1ccc(S(=O)(=O)N(C)CCCCCC(=O)O)cc1,110% (inactive)
14,CCN(CC)CCNc1ccc(C)c2sc3cc(Cl)ccc3c(=O)c12,11.6% (inactive)
15,O=C(/C=C/c1cccc(B(O)O)c1)c1cccc(B(O)O)c1,-13.8% (active)
16,Cc1ccc(NC(=S)NNC(=S)Nc2ccc(C)cc2)cc1,43.9% (inactive)
17,CCN(CC)CCN1c2nc3ccccc3cc2Sc2cc3ccccc3nc21,-27.3% (active)
18,CN(C)c1ccc(/C=N/NC(=O)c2ccccc2Nc2cccc(C(F)(F)F)c2)cc1,53.4% (inactive)
19,Cc1ccc(C2NC(=S)N3C(c4ccc(C)cc4)NC(=S)N23)cc1 (stereo not drawn),12.3% (inactive)
20,CN(C)CCCSc1ccccc1NC1=C(Cl)C(=O)C(Nc2ccccc2SCCCN(C)C)=C(Cl)C1=O,-15.2% (active)
21,CCOC(=O)c1cc(C(=O)c2cc(OC)c(OC)c(OC)c2)n2c1ccc1c3cccnc3ccc12,62.7% (inactive)
22,NC1=NC(c2ccccc2)C2=C(N1)/C(=C/c1ccccc1)CCC2 (stereo not drawn),91% (inactive)
23,CCn1cc(C(=O)O)c(=O)c2cc(F)c(N3CCNCC3)cc21,102% (inactive)
24,COC1=CC(=O)OC(c2ccc(OC)cc2)C1 (stereo not drawn),107% (inactive)
25,Cc1ccc(C(=O)/C=C/c2ccccc2)s1,99.8% (inactive)
26,CCCCC/C=C/C/C=C/CCCCCCCC1=NC(C)(C)CN1C(C)C,8.7% (active)
27,CCOC(=O)c1cc(C(=O)c2ccc(F)cc2F)n2ccccc12,84.7% (inactive)
28,CC1=CC2C(C(O)CC3(C)C2CC(C)C32OCOC23COCO3)C2(C)C/C(=C/O)C(=O)C=C12 (stereo not drawn),-3.03% (active)
29,Cc1ccc(C)c(COc2cc(NC(=O)c3ccc4c(c3)OCO4)ccc2N(C)S(C)(=O)=O)c1,13.2% (inactive)

# System: MOLT-4 leukemia
# Test: as above
# Conditions: 10 µM
row,Structure (SMILES),growth
1,COc1ccc(-c2csc(NC(=O)c3ccc(Cc4n[nH]c(=O)c5cccnc45)cc3)n2)cc1,97.2% (inactive)
2,COc1ccccc1/C=N\N/C(N)=N\N=C\c1ccccc1OC,4.77% (active)
3,OCCn1cccn1,95.7% (inactive)
4,NS(=O)(=O)c1ccc(N2N=C(c3ccccc3)CCC2=O)cc1,93.2% (inactive)
5,COc1ccccc1N1CCCSC1=Nc1ccccc1,62.1% (inactive)
6,CC(C)N(CCOc1cccc(-c2nc3sccn3c2-c2ccnc(S(C)(=O)=O)n2)c1)C(C)C,84.3% (inactive)
7,CCOC(=O)CSc1nc(-c2cc(OC)ccc2OC)cc(-c2ccc(OC)cc2)c1C#N,76.6% (inactive)
8,COc1cccc(C2C(C#N)=C(N)Oc3cc(N)ccc32)c1 (stereo not drawn),28.9% (inactive)
9,CN(C)CCOc1cccc(-c2nc3sccn3c2-c2ccnc(S(C)(=O)=O)n2)c1,99.9% (inactive)
10,CCN(CC)CCCC(C)Nc1c2ccc(Cl)cc2nc2ccc(OC)cc12 (stereo not drawn),15.5% (inactive)
11,CC(C1=C(CN(C(=O)Cc2cn(-c3ccccc3)nc2-c2ccc(Cl)cc2)C(C)C)Cc2ccccc21)c1ccccn1 (stereo not drawn),29.3% (inactive)
12,O=C1c2ccccc2C(=O)N1CCCCNc1ccccc1,49.7% (inactive)
13,Cc1ccc(S(=O)(=O)N(C)CCCCCC(=O)O)cc1,95.1% (inactive)
14,CCN(CC)CCNc1ccc(C)c2sc3cc(Cl)ccc3c(=O)c12,1.35% (active)
15,O=C(/C=C/c1cccc(B(O)O)c1)c1cccc(B(O)O)c1,2.84% (active)
16,C[C@@H](C[C@H](CCO)c1ccccc1)c1ccc2ccccc2c1,-54.2% (active)
17,CCN(CC)CCN1c2nc3ccccc3cc2Sc2cc3ccccc3nc21,-47.8% (active)

row,Structure (SMILES),growth
1,CN(C)c1ccc(/C=N/NC(=O)c2ccccc2Nc2cccc(C(F)(F)F)c2)cc1,76.7% (inactive)
2,CS(=O)(=O)c1nccc(-c2c(-c3cccc(OCCN4CCOCC4)c3)nc3sccn23)n1,93.9% (inactive)
3,O=C(CCCSc1nc(-c2ccccc2)cc(-c2ccc(Cl)cc2)n1)NO,11.2% (inactive)
4,CN1CCc2c(sc3nc4n(-c5ccc(Cl)cc5)c(=O)[nH]n4c(=O)c23)C1,99.1% (inactive)
5,Cc1ccc(C2NC(=S)N3C(c4ccc(C)cc4)NC(=S)N23)cc1 (stereo not drawn),24.8% (inactive)
6,COCCn1cc(-c2nc(-c3cccnc3)cs2)c2cc(F)ccc21,79.3% (inactive)
7,CN(C)CCCSc1ccccc1NC1=C(Cl)C(=O)C(Nc2ccccc2SCCCN(C)C)=C(Cl)C1=O,-34% (active)
8,CCOC(=O)c1cc(C(=O)c2cc(OC)c(OC)c(OC)c2)n2c1ccc1c3cccnc3ccc12,31.4% (inactive)
9,NC1=NC(c2ccccc2)C2=C(N1)/C(=C/c1ccccc1)CCC2 (stereo not drawn),77.8% (inactive)
10,CCn1cc(C(=O)O)c(=O)c2cc(F)c(N3CCNCC3)cc21,93.5% (inactive)
11,COC1=CC(=O)OC(c2ccc(OC)cc2)C1 (stereo not drawn),101% (inactive)
12,Cc1ccc(C(=O)/C=C/c2ccccc2)s1,100% (inactive)
13,CCCCC/C=C/C/C=C/CCCCCCCC1=NC(C)(C)CN1C(C)C,1.44% (active)
14,CCOC(=O)c1cc(C(=O)c2ccc(F)cc2F)n2ccccc12,87% (inactive)
15,CC1=CC2C(C(O)CC3(C)C2CC(C)C32OCOC23COCO3)C2(C)C/C(=C/O)C(=O)C=C12 (stereo not drawn),-32.8% (active)
16,Cc1ccc(C)c(COc2cc(NC(=O)c3ccc4c(c3)OCO4)ccc2N(C)S(C)(=O)=O)c1,7.75% (active)
17,O=C(/C=C/C=C/c1c(C2CC2)nc2ccccc2c1-c1ccc(F)cc1)c1cccs1,8.46% (active)
